Data: the supplement of paper PMC6555819

What follows are sequences tested on PPARg:RXRa IVT, anti-PPARg (NR concentration 270 nM, RXRa partner concentration 90 nM) (assay: PBM binding z-score (relative to random genomic background probes); higher = stronger binding; sequences stand for … in GC…GCGATTGACAGCGTAGAATGAAGG).
Method in brief: (§1)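 Each nuclear receptor dimer, without ligand, was incubated for 1 h on custom Agilent 4×180K protein-binding microarrays. Binding was detected with antibodies against each partner (one per run), and scanned fluorescence was regression-normalized. The binding z-scores are referenced to random human genomic background probes.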

Question: How did the PBM binding z-score turn out when CCTACTGGGCCATTCAGAGGTCATTGATCATATG was run?
Answer: 4.4

Question: How did the PBM binding z-score turn out when ATCGAATGGTCGAAGGTGAGTATACCCACCCGAA was run?
Answer: 0.182

Question: With TAGCCTAGGACATGCGGGCCAGTATAGTGTCGGC as the sequence, how does the PBM binding z-score read?
Answer: -0.448

Question: With GCTGCTAGGTCAGGATGGTCAGCTAACGGGTACG as the sequence, how does the PBM binding z-score read?
Answer: 3.02

Question: With CCTCGGAGGACAGAAGGTCAGATCTGTCCGCTTT as the sequence, how does the PBM binding z-score read?
Answer: -0.0702

Question: ATCTCTAGGTAAAGTTCATTGAAAGATCGATAGA was tested. Which PBM binding z-score did it give?
Answer: 2.83

Question: How did the PBM binding z-score turn out when CAGCCTAGGTGAGGGCCAGTATAGGAGGAACGTT was run?
Answer: 0.776

Question: With GCTGCTAGGTCAGGTTGGTCAACTAACGGGTACG as the sequence, how does the PBM binding z-score read?
Answer: 2.52

Question: How did the PBM binding z-score turn out when CGTCGGAGGACAACAGGAGGTCAGAGCTGCCAGA was run?
Answer: 0.616

What follows are sequences tested on PPARg DBDmut:RXRa IVT, anti-PPARg (DBD mutation: PPARg1 K132A/R137A, NR concentration 270 nM, RXRa partner concentration 90 nM) in the same assay as above.
Method in brief: as §1

Question: CAAGCTAGGTCAAGAGGTCAAAGTCCGCTTCCCG was tested. Which PBM binding z-score did it give?
Answer: 0.198

Question: TTACCAAGGTGAAAGGTCGTTGAGGCACGCCTTG was tested. Which PBM binding z-score did it give?
Answer: 0.87

Question: For CCTGCTAGGTCTATGGTCAGCTAAAGCAGCTCGC, which PBM binding z-score is on record?
Answer: -0.749

Question: AGTCATAGTTCACTAGGTAACGTAAGATTCAGCT was tested. Which PBM binding z-score did it give?
Answer: 1.06

Question: How did the PBM binding z-score turn out when ACTAGTTGGTAAGCTGAGGTCACACACAATTCGG was run?
Answer: 1

Question: With GCTGCTAGGTCAGGTTGGTCGGCTAACGGGTACG as the sequence, how does the PBM binding z-score read?
Answer: -0.279

Question: For CCTACTGGGCCAAGGTCTTTGATCAGTCAAAGCA, which PBM binding z-score is on record?
Answer: -0.858

Question: How did the PBM binding z-score turn out when ATATGAAGGTTATCGGGTCATTCAGTTTGCGCAT was run?
Answer: 1.16

Question: GCTGCTAGGTCAGGTTGGTCTGCTAACGGGTACG was tested. Which PBM binding z-score did it give?
Answer: -0.411

Question: Which PBM binding z-score does the source give for CTCGAAAGGTCGGTTGAGGTGAGTAAACGGATAA here?
Answer: 0.0903

Question: With CGTCGGAGGACAGAAGGTCAGAGCTGTCCGCTTT as the sequence, how does the PBM binding z-score read?
Answer: -1.84

Question: For AGTCAAAGTTCACGAGGTAACGTAAGATTCAGCT, which PBM binding z-score is on record?
Answer: 1.17

Question: Which PBM binding z-score does the source give for ATATGTAGCTTAAGGGTCATTCAGGTTGGTTCGC here?
Answer: 1.55

Question: CCGACTGGGCCATTCAGAGGTCATTGATCATATG was tested. Which PBM binding z-score did it give?
Answer: -0.872

Question: How did the PBM binding z-score turn out when ATCTCTAGGTAAAGTTCAGCGAAAGATCGATAGA was run?
Answer: 1.45

Question: For CGTCCAAGGTCAGCAGGTCACTGAAAGCGACGTG, which PBM binding z-score is on record?
Answer: 0.394

Question: With TAGCCTAGGTCAGATCGGGGCAGTATACGCTATA as the sequence, how does the PBM binding z-score read?
Answer: 0.079

Question: With CGTCCAAGGTCAACAGGTCAGTGAAAGCGACGTG as the sequence, how does the PBM binding z-score read?
Answer: 0.0184

Question: With CGTCAAAGTTCAACTAAGTTAACGTAAAGCACGC as the sequence, how does the PBM binding z-score read?
Answer: 1.94

Question: Which PBM binding z-score does the source give for TCTAGGAGGACACGAAGGTCAGAGCTTTCCAGAG here?
Answer: -0.157

Question: For AGTCAAAGTTCACGACGAGGTAACGTAAAGCACG, which PBM binding z-score is on record?
Answer: 0.65

Question: For CAAACTAGGTCACGAAAGGTCAACGTCGAATGAC, which PBM binding z-score is on record?
Answer: 3.99

Question: AGTCAAATTTCACTAGGTAACGTAAGATTCAGCT was tested. Which PBM binding z-score did it give?
Answer: 0.835

Question: For CGAACTAGGTCAGAACAGGACAGTTAAGGATGAT, which PBM binding z-score is on record?
Answer: 3.55

Question: For GATACAGAGTCAGCTAGAGGCCAGAGTATGGAAA, which PBM binding z-score is on record?
Answer: -0.407

Question: How did the PBM binding z-score turn out when CCCCGGAGGACAGAAGGTCAGAGCTGTCCGCTTT was run?
Answer: -2.12

Question: With AGTCCAAGTTCACTAGGTAACGTAAGATTCAGCT as the sequence, how does the PBM binding z-score read?
Answer: 1.01

Question: For CGTCAAAGCTCAACTAAGGTAACGTAAAGCACGC, which PBM binding z-score is on record?
Answer: -1.05

Question: Which PBM binding z-score does the source give for TTACGAAGGTGAAAGGTCGTTGATGCACGCCTTG here?
Answer: 0.416

Question: CATACAGGGTCCGCTAGGCCAGAGTAGGGACGGC was tested. Which PBM binding z-score did it give?
Answer: 0.386

Question: CCTACTGGGCCATTCAGAGGTCATTGATCATATG was tested. Which PBM binding z-score did it give?
Answer: 0.046

Question: With ATCGAATGGTCGAAGGTGAGTATACCCACCCGAA as the sequence, how does the PBM binding z-score read?
Answer: 0.483

Question: Which PBM binding z-score does the source give for TAGCCTAGGACATGCGGGCCAGTATAGTGTCGGC here?
Answer: -1.11

Question: How did the PBM binding z-score turn out when GCTGCTAGGTCAGGATGGTCAGCTAACGGGTACG was run?
Answer: -0.328

Question: How did the PBM binding z-score turn out when CCTCGGAGGACAGAAGGTCAGATCTGTCCGCTTT was run?
Answer: -0.934

Question: How did the PBM binding z-score turn out when ATCTCTAGGTAAAGTTCATTGAAAGATCGATAGA was run?
Answer: 2.23

Question: Which PBM binding z-score does the source give for CAGCCTAGGTGAGGGCCAGTATAGGAGGAACGTT here?
Answer: -0.889

Question: Which PBM binding z-score does the source give for GCTGCTAGGTCAGGTTGGTCAACTAACGGGTACG here?
Answer: -0.717

Question: CGTCGGAGGACAACAGGAGGTCAGAGCTGCCAGA was tested. Which PBM binding z-score did it give?
Answer: -1.5
